# Screens as filed in PubChem.
# Most compounds without a hit are left out; they make up all but 6.9% or so of the library.
# MCF10A rereplic: DNA re-replication induction in MCF 10a cells. MCF 10A DNA re-replication, Hoechst nuclear intensity, 48 h. Potency, µM (titrated, usually from 46.1 µM), inactives show top-dose activity, positive = re-replication, hits mostly activators. 350,000 tested, 2.9% active. AID 624296; note: potency is the fitted concentration of half-maximal effect; % of control where 0% means no effect; nearly all actives have a fitted effect of over 50% in size
# S-ASM inh: blocks human secretory acid sphingomyelinase | P17405 | placental ASM, HMU-PC fluorogenic substrate, 60 min | Potency, µM (titrated, usually from 57.5 µM), without a hit: at the highest dose activity change, negative = inhibition, usual class: inhibitors | 340,000 tested, 0.006% active | AID 504937; note: potency is the fitted concentration of half-maximal effect
# Target sequence (P17405 47-631 limits assumed): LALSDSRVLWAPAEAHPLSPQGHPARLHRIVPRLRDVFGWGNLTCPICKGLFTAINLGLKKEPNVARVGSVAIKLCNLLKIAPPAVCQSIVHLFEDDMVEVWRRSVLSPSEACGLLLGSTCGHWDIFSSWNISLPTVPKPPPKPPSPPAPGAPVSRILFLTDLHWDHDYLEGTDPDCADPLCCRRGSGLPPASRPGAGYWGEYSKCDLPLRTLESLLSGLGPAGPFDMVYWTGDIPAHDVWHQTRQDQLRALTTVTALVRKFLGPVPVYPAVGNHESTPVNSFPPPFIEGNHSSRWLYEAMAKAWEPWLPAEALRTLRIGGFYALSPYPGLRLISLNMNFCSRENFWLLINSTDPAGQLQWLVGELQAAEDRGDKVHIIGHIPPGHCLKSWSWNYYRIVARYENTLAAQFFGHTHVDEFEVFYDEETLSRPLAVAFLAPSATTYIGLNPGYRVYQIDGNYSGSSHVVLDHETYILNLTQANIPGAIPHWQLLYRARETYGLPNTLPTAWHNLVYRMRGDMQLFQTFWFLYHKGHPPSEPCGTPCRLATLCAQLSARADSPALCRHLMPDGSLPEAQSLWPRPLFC
#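 qHTS format. ASM enzyme prepared from human placenta hydrolyses the fluorogenic substrate HMU-PC0 (9 uM final) over 60 min at 37 °C after a 10 min compound preincubation.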
# SW480 rereplic: induces DNA re-replication in SW480 colon adenocarcinoma cells; 340,000 tested, 1.8% active; SW480 DNA re-replication, Hoechst DNA content imaging, 48 h; Potency, µM (doses to about 46.1 µM), without a hit: at the highest dose re-replication activation, usual class: activators; note: potency is the fitted concentration of half-maximal effect; % of control where 0% means no effect; nearly all actives have a fitted effect of over 55% in size
#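 Hoechst fluorescence of nuclei (405 nm excitation, 500-530 nm emission) measured by plate-scanning imager after 48 hr compound exposure at 37 C; re-replication scored as increased number of nuclei with elevated intensity.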
# KB-V1 cytotox: KB-V1 MDR subline cytotoxicity | AID 1347076 | Potency, µM (top dose mostly 46.1 µM), hits mostly cytotoxic | 400,000 tested, 3.4% active | KB-V1 MDR cells viability, CellTiter-Glo, 72 h; note: potency is the fitted concentration of half-maximal effect; % is set by controls: 0 for no effect and ±100 for the full control effect; nearly all actives have a fitted effect of over 60% in size
#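 In this primary screen, KB-V1 cells overexpressing P-gp are incubated with library compounds (lowest to highest concentration) for 72 h at 37 degrees C before a luminescent ATP viability read.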
# Giardia kill: kills Giardia lamblia; Giardia lamblia trophozoite viability; activity change, % at 7.66 µM, hits read low; 340,000 tested, 0.15% active; AID 540267; in the data active = activity change below about -80%; inconclusive = between about -30% and that limit;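 note: parasites exposed to compound for two days anaerobically before the ATP read; % is set by controls: 0 for no effect and ±100 for the full control effect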
#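 Compounds were tested on trophozoites seeded at 100 cells/well and held 48 hrs at 37 deg C anaerobically. An ATP-based luminescent kit measured the remaining live cells.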
# KB-3-1 tox: KB-3-1 parental cell cytotoxicity; 400,000 tested, 1.4% active; Potency, µM (series often up to 46.1 µM), most hits filed as cytotoxic; KB-3-1 viability, CellTiter-Glo ATP luminescence, 72 h; AID 1347075; note: potency is the fitted concentration of half-maximal effect; % is set by controls: 0 for no effect and ±100 for the full control effect; nearly all actives have a fitted effect of over 60% in size
#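 Cytotoxicity in the drug-sensitive parental line KB-3-1 was scored as loss of CellTiter-Glo luminescence following 72 h incubation with compound. Values come from curve fitting of normalized concentration-response data.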
# The depositor's hits bear a star; i = inactive; u = inconclusive; x = no result shown. Unless noted, calls come from the whole dose curve; as a rule, active = well fitted curve in the direction sought with a large enough effect; inconclusive = small, poorly fitted or top-dose-only effect, or another doubt; inactive = no such curve, though single readings can be large; an effect the other way counts as inactive or inconclusive.
SMILES,MCF10A rereplic,S-ASM inh,SW480 rereplic,KB-V1 cytotox,Giardia kill,KB-3-1 tox
CCCCn1c(NC(=O)CC)c(C#N)c2nc3ccccc3nc21,8%,i,-5%,i,10,i
CCC1(C(=O)NC(=Nc2ccccc2)Nc2ccccc2)CCOC1=O (centres undefined),0%,0%,-1%,i,-19,i
CC(Sc1nc2ccccc2s1)C(=O)Nc1nnc(C(C)C)s1 (centres undefined),0%,-3%,-8%,i,-19,i
Nc1c(C(=O)NCc2ccc(F)cc2)c2nc3ccccc3nc2n1CCCN1CCOCC1,u,i,3.7µM*,u,5,u
Cc1cc([N+](=O)[O-])c2[nH]c(C(=O)N/N=C/c3ccccc3C(=O)O)c(-c3ccccc3)c2c1,u,-7%,u,4.1µM*,8,i
N#Cc1cnn(-c2nc(SCc3ccccc3)nc3sc4c(c23)CCCC4)c1N,0%,-5%,1%,21µM*,-6,i
CCOC(=O)/C(Sc1nc(-c2ccccc2)cc(-c2ccccc2)c1C#N)=C(\C)O,3.7µM*,14%,12µM*,i,7,i
COc1ccc(-n2c(N)c(C(=O)NCC3CCCO3)c3nc4ccccc4nc32)c(OC)c1 (centres undefined),u,i,u,i,-12,i
CCc1cccc(NC(=O)c2oc3ccc4c(c3c2C)C(=O)CC(C)(C)O4)c1,x,x,x,i,x,i
Cc1cc(SCC(=O)c2cccs2)n2nc(C)c(-c3ccccc3)c2n1,u,-7%,u,21µM*,2,i
Cc1ccc(C2CC(c3ccccc3)=NN2C(=O)CSc2nnc(-c3ccncc3)n2C)o1 (centres undefined),2%,-4%,-231%,u,-6,i
CCOC(=O)c1cc(-c2ccccc2)sc1NC(=O)C(C)OC(=O)c1cccnc1OCC (centres undefined),u,2%,2.9µM*,i,-1,i
CCc1cccc(C)c1NC(=O)CSc1nnc(CCCOc2ccc(Cl)cc2Cl)n1C,25%,-8%,-15%,4.6µM*,19,18µM*
O=C(Nc1ccc(F)c(S(=O)(=O)N2CCOCC2)c1)C1CCCCC1,11%,1%,-1%,18µM*,-18,i
Cc1ccc(NC(=O)C2CCCN(c3ncccn3)C2)cc1C (centres undefined),14%,2%,-8%,i,4,i
CCc1ccc(NC(=O)CN2C(=O)CCSc3ccccc32)cc1,x,x,x,i,x,i
CN(c1ccccc1)S(=O)(=O)c1cc(C(=O)OCC(=O)c2c(N)n(C)c(=O)n(C)c2=O)ccc1Cl,3%,-20%,-6%,16µM*,-14,i
COc1ccc(/C=N/NC(=O)CCSc2nc3ccccc3s2)cc1OC,u,-5%,u,i,-7,i
c1ccc(OCCCCn2cnc3ccccc32)cc1,2%,-1%,4%,i,-9,i
COC(=O)[C@@]1(Cc2ccc(F)cc2)[C@H]2c3cc(C(=O)N4CCCC4)n(Cc4ccc(S(C)(=O)=O)cc4)c3C[C@H]2CN1C(=O)c1ccccc1,x,x,x,u,x,i
COC(=O)c1ccc(C(NC(=O)OCc2ccccc2)/C(F)=C/[C@@H](C)C(=O)NCc2ccc(-c3ccccc3)cc2)cc1 (some centres undefined),u,0%,0%,i,-27,i
COC(=O)C[C@H]1c2cc(F)ccc2S(=O)(=O)N1C1CC1,x,x,x,u,x,i
O=C(NC1CCN(Cc2ccccc2)CC1)c1cccc(S(=O)(=O)Nc2ccc(F)cc2)c1,u,0%,-6%,i,28,u
O=C(Nc1ccc(N2CCN(c3ncccc3C(F)(F)F)CC2)nc1)c1cccs1,u,-3%,0%,18µM*,5,16µM*
Cc1ccc(Cn2c(C(=O)NCCCN3CCOCC3)cc3sccc32)cc1,-1%,-2%,-7%,4.6µM*,3,i
COc1cc2nc(SCc3ccc(Cl)cc3Cl)n(Cc3cccs3)c(=N)c2cc1OC,u,u,-5%,6.5µM*,15,23µM*
O=C(N/N=C/c1ccccc1O)C(=O)N1CCCCCC1,17%,-2%,5.8µM*,i,26,u
CC(=O)Nc1ccc(NC(=O)c2cc([N+](=O)[O-])cc([N+](=O)[O-])c2)cc1,-11%,-1%,0%,i,2,i
